The results in this text go back to PubChem BioAssay (EPA / NIEHS).

Usually AC50 stands for the concentration at which the activity in the assay is half-maximal.

Molecules are shown by their SMILES. Activity calls are given as the source filed them. Rule for the calls: active = hit-call score of the fitted dose curve at least 0.9, where 1 is the maximum; inactive = score below 0.9.

The nature of this assay: CEETOX_H295R_ESTRADIOL: CeeTox H295R High-throughput Steroidogenesis Assay for Estradiol (AID 2283440).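 Note: estradiol secreted into medium quantified by LC-MS/MS after dansyl derivatisation.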 The settings on record: actives raise or lower the signal. The procedure: CEETOX_H295R is a cell-based, multiplexed-readout assay that uses H295R, a human adrenal gland cell line, with measurements taken at 48 hours after chemical dosing in a 96-well plate.CEETOX_H295R_ESTRADIOL is one of 23 assay component(s) measured or calculated from the CEETOX_H295R assay. It is designed to make measurements of hormone induction, a form of inducible reporter, as detected with absorbance signals by HPLC-MS-MS technology.Data from the assay component CEETOX_H295R_ESTRADIOL was analyzed into 1 assay endpoint. This assay endpoint, CEETOX_H295R_ESTRADIOL, was analyzed with bidirectional fitting relative to DMSO as the negative control and baseline of activity. […] To generalize the intended target to other relatable targets, this assay endpoint is annotated to the steroid hormone intended target family, where the subfamily is estrogens.
Cell culture and media preparation procedures were conducted in accordance with OECD Test No. 456 guidelines, with minor modifications. H295R cells (ATCC CRL-2128) were expanded for 5 passages and frozen in batches in liquid nitrogen. Prior to the steroidogenesis assay, H295R cells were thawed and passed at least 4 times. The maximum passage was 10. Cells were maintained in a 1:1 mixture of DMEM/F12 supplemented with 5ml/L ITS+ Premix (BD Bioscience) and 12.5 ml/L Nu-Serum (BD Bioscience). After seeding cells into 96-well plates at 50-60% confluency, cells were allowed to adhere overnight. Prior to chemical testing, culture medium was replaced with 175 uL medium containing 10 uM forskolin to stimulate steroidogenesis for 48 hours. Following prestimulation, forskolin medium was replaced with medium containing test chemical solubilized in DMSO (ensuring a final concentration of 0.1% DMSO). Test chemicals were incubated for 48 hours, then the medium was removed and split into 2 vials containing approximately 75uL each, and stored at -80 C prior to hormone analysis. For steroid quantification, media samples were shipped to OpAns, LLC (Durham, NC) on dry ice, and samples were thawed to room temperature prior to liquid-liquid extraction. Steroid hormones were extracted from media samples using methyl tertbutyl ether (MTBE). An extra derivatization with dansyl chloride was included for estrogen (estrone and estradiol) detection only. Steroid hormones were separated by HPLC, eluted using a reverse phase C18 gradient with electrospray positive ionization, followed by quantification by tandem mass spectrometry (MS/MS). Data were acquired on a MassHunter Workstation Acquisition version B03.01 (Agilent Technologies, Inc.) and processed using MassHunter Quantitative Analysis for QQQ. Accuracy was determined for each hormone analyte from 3 standards to determine upper and lower limits of quantification (ULOQ and LLOQ, respectively) using a 7-point standard curve. Precision and accuracy of the extraction and quantification methods were calculated as the percent relative standard deviation (%RSD) of the spiked standards and percent spiked standard recovered, respectively. […] Test medium was removed following chemical exposure, and cell viability was evaluated in the same wells by MTT. MTT procedures were as follows: after removal of test medium, 500 uL of 0.5 mg/ml of 3-[4,5-dimethylthiazol-2-y]2,5-diphenyltetrazoliumbromide solution was added to the cells. Following a 4-hour incubation at 37 C and 5% CO2 to allow formazan-crystal formation, the MTT solution was removed and blue formazan salt crystals were solubilized using 500uL anhydrous isopropanol with shaking for 20 minutes. Absorbance was read at 570 and 650nm using a Packard Fusion microplate reader. Background correction of absorbance units was used to determine percent change relative to controls. […] When a test chemical reduced cell viability to 20% - 70%, the test chemical was diluted 10-fold and re-evaluated, but if cell viability was <20%, then the test chemical was diluted 100-fold and re-evaluated. […]
For the compound `CCCCCCCCC(=O)NCc1ccc(O)c(OC)c1`, the compound was called inactive. On to `C[C@]12CC[C@H](O)CC1=CC[C@@H]1[C@@H]2CC[C@]2(C)C(=O)CC[C@@H]12`, for which the outcome was inactive.

With `Fc1ccc(C2(Cn3cncn3)OC2c2ccccc2Cl)cc1` (stereo unspecified), the AC50 was 1500 nM (active). Turning to `CCOP(=S)(OCC)Oc1nc(Cl)c(Cl)cc1Cl`, the result was inactive. With `C=CC(=O)N(C)C`, the result was inactive. Still for that read-out and setting: to `Nc1ccc(-c2ccc(N)c(Cl)c2)cc1Cl` belongs “inactive”.

Regarding `CCOP(=S)(OCC)SCSP(=S)(OCC)OCC`, the call was inactive. Same read-out and setting: to `O=C(Nc1ccc2[nH]ccc2c1)c1cc2cc(F)ccc2n1Cc1cccc(F)c1` belongs “inactive”. Turning to `NNC(=S)NN`, the compound was classed as inactive. Same read-out and setting: then `CCOP(=S)(OCC)SCCS(=O)(=O)CC`, with “inactive”; and `C(=NC1CCCCC1)=NC1CCCCC1`, with “inactive”.
